Laboratory results as given in PubChem BioAssay (NCI).
The panel holds about 83,000 compounds, 20% with a hit somewhere; the sample as a whole holds those more often.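 Activity criterion: percent growth below 10, measured after cells in 96-well plates were exposed to a single compound concentration for 48 hours.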 Unmarked numbers belong to inactive results. The source made the active and inactive calls.

Key:
Assay in all cases: NCI-60 one-dose screen, 48 h (100 = growth as untreated, 0 = no growth, -100 = all killed)
Conditions in all cases: 10 µM unless noted
[1] = system: HCT-15 colon
[2] = system: HT29 colon
[3] = system: SNB-19 CNS
[4] = system: U251 CNS
[5] = system: PC-3 prostate
[6] = system: SK-MEL-5 melanoma
[7] = system: UACC-62 melanoma
[8] = system: LOX IMVI melanoma
[9] = system: SK-MEL-28 melanoma

Structure (SMILES) | growth [1] | growth [2] | growth [3] | growth [4] | growth [5] | growth [6] | growth [7] | growth [8] | growth [9]
Cc1ccc(S(=O)(=O)NCCN2c3nc4ccccc4cc3Sc3cc4ccccc4nc32)cc1 | 103% | 56.1% | 64.3% | 34.4% | 77.3% | 82.7% | 66.9% | 66.5% | 87.8%
Cc1cc(C)nc(NS(=O)(=O)c2ccc(Nc3nc4nc(SCc5ccccc5)nc(-c5ccc(O)cc5)c4c(=O)[nH]3)cc2)n1 | 109% | 123% | 74.9% | 94.6% | 67.7% | 99.5% | 83.5% | 101% | 86.3%
COc1ccc(OC)c(CCn2cncc2-c2c[nH]c3cc(Br)ccc23)c1 | 25.1% | 10.2% | 50.1% | 34.9% | 34.5% | -75.8% (active) | 36.8% | 37% | 57.5%
Cc1ccc(S(=O)(=O)N2CCN(C(=O)CSc3nc4ccc(C)cc4[nH]3)CC2)cc1 | 110% | 117% | 100% | 106% | 88.3% | 116% | 82.3% | 101% | 85.3%
C#C[C@]1(O)CCC2C3CCc4cc(O)ccc4C3CC[C@@]21C (some centres not stated) | 31.9% | 11.7% | 53.1% | 32.2% | 64.9% | 8.95% (active) | 30.5% | 41.8% | 59.2%
Nc1nc(Nc2ccccc2SSc2ccccc2Nc2nc(N)nc(C(Cl)(Cl)Cl)n2)nc(C(Cl)(Cl)Cl)n1 | 41% | 97.4% | 70.2% | 32.1% | 44.3% | 50.9% | 70% | -24.3% (active) | 89.2%
O=C1C2C(C(=O)N1CC[Se][Se]CCN1C(=O)C3C(C1=O)[C@H]1C=C[C@@H]3C1)[C@H]1C=C[C@@H]2C1 (some centres not stated) | 1.11% (active) | -8.38% (active) | -55.5% (active) | -90.5% (active) | -12.8% (active) | -53.9% (active) | -60.8% (active) | -26% (active) | -3.71% (active)
CCOc1cc(CCNS(=O)(=O)c2ccc(C)cc2)c(C(C)=O)cc1OCC | 83.3% [100 µM] | 79.7% [100 µM] | 87.3% [100 µM] | 86.4% [100 µM] | 33.5% [100 µM] | 66.1% [100 µM] | 59% [100 µM] | 87.1% [100 µM] | 108% [100 µM]
Cc1cc2ccccn2c1C(=O)c1ccc(C(=O)c2ccccc2)cc1 | 85.5% | 82% | 86.1% | 86.2% | 85.2% | 98.4% | 75.1% | 92.1% | 89.7%
c1ccc(Nc2ccc(Nc3nc(-c4ccccc4)nc4ccccc34)cc2)cc1 | 37.5% | 29.7% | 100% | 77% | 74% | 90.3% | 86.6% | 52.4% | 93.7%
O=C1C=CC(=O)N1c1ccccn1 | 97.7% | 115% | 96.6% | 110% | 99.4% | 111% | 95% | 93.6% | 115%
N/C(=N\c1nc2ccccc2s1)NC(=O)Nc1ccccc1Cl | 23.9% | 5.03% (active) | 37.4% | 19.1% | 27.8% | 23.8% | 26.7% | 36.2% | 46.8%
O=CN1N=C(c2ccc(Cl)cc2)CC1c1cccc(Nc2ccnc3cc(Cl)ccc23)c1 (configuration not stated) | 16.9% | 3.98% (active) | 43.3% | 13% | 12.8% | -63.2% (active) | 30.3% | 11.3% | 39.3%
